Consider five molecules from PubChem BioAssay.

Calls of active or inactive are those of the source.

Assay [1] can be described thus: binders of probe aFSTL3 on microarray, primary screen, stem cell growth factor project, biochemical, small-molecule microarray, fluorescence 635/667 (AID 1064).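 Further: measures binding of the biotinylated anti-FSTL3 antibody to printed compounds.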 The following applies: higher = more signal.
Assay [2] in a line: binders from COS7 lysate, DM2A8 probe, primary screen, torsin A project, cell lysate, small-molecule microarray, fluorescence 635/667 (AID 1065). The conditions noted are these: higher = more signal, COS7 lysate expressing mutant human TOR1A.
Assay [3] can be described thus: binders of probe aFGF2 on microarray, primary screen, stem cell growth factor project, biochemical, small-molecule microarray, fluorescence 635/667 (AID 1067).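 Further: measures binding of biotinylated aFGF2 protein to printed compounds on slides; z-score merges feature fluorescence and signal-to-noise across triplicate slides.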 The following applies: higher = more signal.
Assay [4] is described as follows: binders of probe aFGF10 on microarray, primary screen, stem cell growth factor project, biochemical, small-molecule microarray, fluorescence 635/667 (AID 1071).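 Further: score merges 667 nm spot intensity and signal to noise from triplicate slides.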 The following applies: higher = more signal.
The target in assay [5] is Neurogenic locus notch homolog protein 2 (Homo sapiens) (UniProt Q04721). The assay is described as follows: Notch2 binders on small-molecule microarrays, primary screen, biochemical, small-molecule microarray, 635 nm fluorescence, stem cell growth factors (AID 1073). The conditions noted are these: Notch2 binding, higher = more signal.
Chain of Neurogenic locus notch homolog protein 2 (Homo sapiens) (Q04721 whole entry, looked up, canonical isoform): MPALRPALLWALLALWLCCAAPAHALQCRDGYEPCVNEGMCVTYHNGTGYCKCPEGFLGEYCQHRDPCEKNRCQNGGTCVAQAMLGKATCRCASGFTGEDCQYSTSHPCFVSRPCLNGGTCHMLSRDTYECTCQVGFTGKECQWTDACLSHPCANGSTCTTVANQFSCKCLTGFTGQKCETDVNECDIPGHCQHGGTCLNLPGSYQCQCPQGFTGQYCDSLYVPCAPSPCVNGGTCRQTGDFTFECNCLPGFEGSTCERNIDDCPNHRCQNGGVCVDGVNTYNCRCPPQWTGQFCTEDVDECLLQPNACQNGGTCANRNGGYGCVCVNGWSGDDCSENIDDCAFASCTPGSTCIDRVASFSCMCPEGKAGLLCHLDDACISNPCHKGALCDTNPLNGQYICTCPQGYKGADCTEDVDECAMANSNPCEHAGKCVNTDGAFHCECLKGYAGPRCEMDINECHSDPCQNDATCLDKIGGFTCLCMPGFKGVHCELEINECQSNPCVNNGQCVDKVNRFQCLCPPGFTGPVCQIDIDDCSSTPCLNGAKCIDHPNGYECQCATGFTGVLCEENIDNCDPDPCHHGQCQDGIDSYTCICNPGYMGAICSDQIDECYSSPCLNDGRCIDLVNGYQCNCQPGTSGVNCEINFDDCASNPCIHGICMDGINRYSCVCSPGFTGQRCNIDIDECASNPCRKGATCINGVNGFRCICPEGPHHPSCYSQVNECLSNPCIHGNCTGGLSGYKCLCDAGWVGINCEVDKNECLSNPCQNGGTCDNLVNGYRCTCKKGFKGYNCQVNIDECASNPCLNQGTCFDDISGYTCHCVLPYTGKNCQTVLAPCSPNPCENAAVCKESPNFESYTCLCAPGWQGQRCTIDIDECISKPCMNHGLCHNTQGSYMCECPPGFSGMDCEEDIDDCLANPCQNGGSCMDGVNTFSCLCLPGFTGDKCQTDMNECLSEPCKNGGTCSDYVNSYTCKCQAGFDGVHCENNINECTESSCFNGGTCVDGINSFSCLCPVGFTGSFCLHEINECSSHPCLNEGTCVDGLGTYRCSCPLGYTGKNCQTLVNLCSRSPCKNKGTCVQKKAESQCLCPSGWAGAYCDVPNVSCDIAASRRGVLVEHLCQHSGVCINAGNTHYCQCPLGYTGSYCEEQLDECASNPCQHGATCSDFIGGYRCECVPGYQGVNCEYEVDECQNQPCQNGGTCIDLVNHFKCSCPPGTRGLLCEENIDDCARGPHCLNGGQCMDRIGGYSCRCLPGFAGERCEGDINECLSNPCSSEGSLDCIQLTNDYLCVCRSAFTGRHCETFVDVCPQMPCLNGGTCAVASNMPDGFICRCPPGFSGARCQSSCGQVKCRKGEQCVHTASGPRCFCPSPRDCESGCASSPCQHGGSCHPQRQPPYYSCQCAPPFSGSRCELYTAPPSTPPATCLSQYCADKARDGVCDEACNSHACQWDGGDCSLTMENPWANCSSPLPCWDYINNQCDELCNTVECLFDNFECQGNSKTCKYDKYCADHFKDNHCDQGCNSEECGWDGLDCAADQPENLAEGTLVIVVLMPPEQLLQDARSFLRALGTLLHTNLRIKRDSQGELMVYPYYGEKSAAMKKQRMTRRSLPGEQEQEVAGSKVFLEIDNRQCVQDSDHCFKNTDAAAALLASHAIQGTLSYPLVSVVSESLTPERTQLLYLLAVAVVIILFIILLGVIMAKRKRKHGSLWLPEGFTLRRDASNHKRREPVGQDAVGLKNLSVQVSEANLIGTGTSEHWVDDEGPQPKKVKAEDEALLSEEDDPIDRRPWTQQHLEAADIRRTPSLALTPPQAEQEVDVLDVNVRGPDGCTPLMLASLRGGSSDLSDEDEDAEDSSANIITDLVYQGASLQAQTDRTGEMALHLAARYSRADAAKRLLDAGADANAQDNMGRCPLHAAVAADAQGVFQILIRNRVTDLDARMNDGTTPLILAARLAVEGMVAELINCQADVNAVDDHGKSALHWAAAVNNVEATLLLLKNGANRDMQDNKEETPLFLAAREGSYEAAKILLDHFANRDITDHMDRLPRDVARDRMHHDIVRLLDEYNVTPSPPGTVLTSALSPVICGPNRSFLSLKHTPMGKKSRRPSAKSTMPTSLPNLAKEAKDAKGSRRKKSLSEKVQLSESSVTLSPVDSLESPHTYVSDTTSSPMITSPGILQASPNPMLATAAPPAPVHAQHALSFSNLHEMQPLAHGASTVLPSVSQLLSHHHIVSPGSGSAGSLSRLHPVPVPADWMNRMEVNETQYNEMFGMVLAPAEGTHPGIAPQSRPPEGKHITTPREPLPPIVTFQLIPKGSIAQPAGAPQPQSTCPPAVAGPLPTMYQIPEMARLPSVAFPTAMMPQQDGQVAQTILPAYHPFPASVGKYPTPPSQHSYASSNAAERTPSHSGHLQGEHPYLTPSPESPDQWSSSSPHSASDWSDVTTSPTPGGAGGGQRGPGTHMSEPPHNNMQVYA
In assay [6] the target is Pro-neuregulin-1, membrane-bound isoform (Homo sapiens) (UniProt Q02297). Nature of the assay: NRG1 binders on small-molecule microarrays, primary screen, psychiatric disease protein project, biochemical, small-molecule microarray, fluorescence 635/667 (AID 1075).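 Further: score combines 667 nm spot fluorescence with signal to noise.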 The conditions noted are these: NRG1 binding, 635 nm fluorescence, higher = more signal.
The test system of assay [7] is Neuregulin-1 EGF-like domain. Nature of the assay: binders of neuregulin-1 EGF-like domain, primary screen, biochemical, small-molecule microarray, 635 nm fluorescence (AID 1081).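 Further: binding of the protein to compounds printed on small-molecule microarray slides.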 The conditions noted are these: small-molecule microarray binding, higher = more signal.
Assay [8] is described as follows: FRG1 promoter luciferase signal modulators, primary screen, FRG1 inhibition for FSHD, cell-based, C2C12 myotubes, firefly/Renilla luciferase, luminescence (AID 1084). The following applies: higher = more signal, called active from +8 up or from −8 down.
Assay [9] can be described thus: binders of probe aFST on microarray, primary screen, stem cell growth factor project, biochemical, small-molecule microarray, fluorescence 635/667 (AID 1086).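 Further: score merges 667 nm fluorescence with signal-to-noise of each printed compound spot.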 The following applies: higher = more signal.
The nature of assay [10]: binders of probe aHhip on microarray, primary screen, stem cell growth factor project, biochemical, small-molecule microarray, fluorescence 635/667 (AID 1087).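 Further: score merges spot fluorescence at 667nm with spot signal to noise ratio.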 The conditions noted are these: higher = more signal.
For assay [11], the system named is PRMT1 (protein arginine N-methyltransferase 1). Nature of the assay: PRMT1 binders on small-molecule microarrays, primary screen, biochemical, small-molecule microarray, 635 nm fluorescence (AID 1088).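 Further: binding of Prmt1 protein to compounds spotted on small-molecule microarray slides.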 The following applies: small-molecule microarray binding, higher = more signal.
Assay [12] is described as follows: yeast growth modulation, basal conditions, primary screen, YJM789 clinical isolate, OD600, 24 h (AID 1089).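 Further: growth of clinical yeast isolate S. cerevisiae YJM 789 seeded 1000 cells per well; test concentration not given here.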 The following applies: S. cerevisiae YJM789 growth, higher = more signal, called active from +8 up or from −8 down.
Assay [13] is described as follows: fission yeast growth modulation, primary screen, strain 972, OD600, 24 h, no modulator (AID 1090).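 Further: basal condition with compound alone and no growth modifier present; test concentration not given here.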 The following applies: S. pombe 972 growth, higher = more signal, called active from +8 up or from −8 down.
Assay [14] can be described thus: S. cerevisiae growth modulation with rapamycin, primary screen, strain BY4716, OD600, 96 h (AID 1091). Further: test concentration not given here. The following applies: higher = more signal, called active from +8 up or from −8 down.
Assay [15] concerns the target Torsin-1A-interacting protein 2 (Homo sapiens) (UniProt Q8NFQ8). The assay is described as follows: LULL1 binders on small-molecule microarray, primary screen, cell lysate, human LULL1 lysate, 635/667 nm fluorescence (AID 1092).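 Further: probe is lysate of COS7 cells overexpressing human LULL1; score merges per-feature 667 nm fluorescence with signal-to-noise.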 The conditions noted are these: hLULL1 lysate binding, 635 nm fluorescence, higher = more signal.
The nature of assay [16]: E. coli growth modulation, two-sided OD650, primary screen, E. coli filamentation project, strain DRC41, 24 h (AID 1093).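 Further: MC1000 strain lacking acrAB efflux and sulA so SOS filamentation is blocked; test concentration not given here.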 The following applies: OD650, 24 h, higher = more signal, called active from +8 up or from −8 down.
A short description of assay [17]: small-molecule microarray binders of probe aLefty2, primary screen, biochemical, biotinylated probe, 635/667 nm fluorescence (AID 1094).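 Further: score merges spot fluorescence near 667 nm with spot signal-to-noise ratio.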 The following applies: higher = more signal.
Assay [18] concerns Noggin (protein binding on small-molecule microarray). The assay is described as follows: Noggin binders on small-molecule microarray, primary screen, biochemical, 635/667 nm fluorescence (AID 1095).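 Further: score merges 667 nm feature fluorescence with signal to noise over triplicate slides.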 The following applies: 635 nm fluorescence, higher = more signal.
Assay [19] addresses Neurogenic locus notch homolog protein 3 (Homo sapiens) (UniProt Q9UM47). The assay is described as follows: NOTCH3 binders on small-molecule microarray, primary screen, biochemical, 635/667 nm fluorescence (AID 1096). The following applies: NOTCH3 binding, 635 nm fluorescence, higher = more signal.
Assay [20] is described as follows: small-molecule microarray binders of probe aEGFR, primary screen, biochemical, biotinylated probe, 635/667 nm fluorescence (AID 1097).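 Further: probe is a biotinylated anti-EGFR antibody binding compounds printed on slides; score combines fluorescence near 667 nm and signal to noise of each spot.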 The following applies: higher = more signal.

Chain of Neurogenic locus notch homolog protein 3 (Homo sapiens) (Q9UM47 whole entry, looked up): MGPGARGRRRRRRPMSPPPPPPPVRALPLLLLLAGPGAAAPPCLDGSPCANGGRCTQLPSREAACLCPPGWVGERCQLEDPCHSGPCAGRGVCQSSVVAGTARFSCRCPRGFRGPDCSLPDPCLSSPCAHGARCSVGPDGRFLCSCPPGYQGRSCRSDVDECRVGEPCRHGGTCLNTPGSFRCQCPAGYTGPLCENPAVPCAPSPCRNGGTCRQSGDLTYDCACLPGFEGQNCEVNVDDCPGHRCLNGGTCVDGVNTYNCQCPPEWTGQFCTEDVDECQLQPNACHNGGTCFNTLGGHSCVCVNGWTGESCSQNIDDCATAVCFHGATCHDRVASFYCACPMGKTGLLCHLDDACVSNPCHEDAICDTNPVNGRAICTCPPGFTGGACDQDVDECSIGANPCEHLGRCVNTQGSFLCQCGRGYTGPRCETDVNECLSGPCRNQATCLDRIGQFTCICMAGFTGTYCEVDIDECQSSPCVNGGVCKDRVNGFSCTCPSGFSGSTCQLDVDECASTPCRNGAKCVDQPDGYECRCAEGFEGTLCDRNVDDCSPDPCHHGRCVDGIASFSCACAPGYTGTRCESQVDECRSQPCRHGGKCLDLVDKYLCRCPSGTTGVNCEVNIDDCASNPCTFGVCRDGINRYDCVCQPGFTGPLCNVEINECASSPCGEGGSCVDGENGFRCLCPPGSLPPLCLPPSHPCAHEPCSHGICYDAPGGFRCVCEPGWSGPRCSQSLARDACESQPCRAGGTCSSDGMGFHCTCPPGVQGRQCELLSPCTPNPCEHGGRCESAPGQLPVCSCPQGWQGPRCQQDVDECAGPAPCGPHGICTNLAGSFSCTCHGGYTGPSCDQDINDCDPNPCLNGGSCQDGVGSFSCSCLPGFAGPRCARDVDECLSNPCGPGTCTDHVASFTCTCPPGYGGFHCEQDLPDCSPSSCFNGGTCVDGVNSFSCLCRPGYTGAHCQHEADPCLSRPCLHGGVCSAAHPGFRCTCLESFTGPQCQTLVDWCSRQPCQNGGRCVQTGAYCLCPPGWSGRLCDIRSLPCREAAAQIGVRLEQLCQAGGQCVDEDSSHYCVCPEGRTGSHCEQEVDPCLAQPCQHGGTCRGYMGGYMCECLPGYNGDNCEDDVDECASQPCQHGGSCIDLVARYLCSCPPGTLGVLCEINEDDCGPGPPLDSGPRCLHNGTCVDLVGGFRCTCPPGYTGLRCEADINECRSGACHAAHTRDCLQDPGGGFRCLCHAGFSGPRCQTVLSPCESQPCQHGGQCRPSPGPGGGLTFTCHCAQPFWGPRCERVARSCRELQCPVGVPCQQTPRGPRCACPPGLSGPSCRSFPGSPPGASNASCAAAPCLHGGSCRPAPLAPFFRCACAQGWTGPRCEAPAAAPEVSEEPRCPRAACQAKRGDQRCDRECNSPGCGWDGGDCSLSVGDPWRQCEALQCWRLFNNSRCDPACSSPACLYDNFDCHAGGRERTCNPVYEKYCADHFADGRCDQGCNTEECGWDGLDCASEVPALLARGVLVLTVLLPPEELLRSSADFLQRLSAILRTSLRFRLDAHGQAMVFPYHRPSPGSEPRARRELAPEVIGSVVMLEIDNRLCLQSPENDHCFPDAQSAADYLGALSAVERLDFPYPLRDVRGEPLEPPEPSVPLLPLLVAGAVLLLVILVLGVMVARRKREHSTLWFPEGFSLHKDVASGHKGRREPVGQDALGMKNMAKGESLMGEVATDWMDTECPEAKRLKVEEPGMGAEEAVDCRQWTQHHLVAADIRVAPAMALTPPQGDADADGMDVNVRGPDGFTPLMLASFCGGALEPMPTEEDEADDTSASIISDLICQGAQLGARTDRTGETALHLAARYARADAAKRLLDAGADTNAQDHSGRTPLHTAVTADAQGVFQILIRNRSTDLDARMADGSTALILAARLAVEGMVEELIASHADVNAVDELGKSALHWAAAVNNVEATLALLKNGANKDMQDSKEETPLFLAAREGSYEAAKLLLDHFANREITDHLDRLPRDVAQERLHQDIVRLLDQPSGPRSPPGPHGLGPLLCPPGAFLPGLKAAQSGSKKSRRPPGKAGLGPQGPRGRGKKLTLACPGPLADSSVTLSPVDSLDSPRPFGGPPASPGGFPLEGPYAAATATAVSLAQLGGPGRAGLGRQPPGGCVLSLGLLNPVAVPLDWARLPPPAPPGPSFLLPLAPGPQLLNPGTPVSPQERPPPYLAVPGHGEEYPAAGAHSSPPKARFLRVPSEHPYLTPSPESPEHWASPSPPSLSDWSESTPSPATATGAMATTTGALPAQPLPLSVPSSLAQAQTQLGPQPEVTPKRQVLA

Turning to `CO[C@H]1COC(=O)CCC[C@H](C)[C@@H](OC)COC(=O)CC=C[C@@H]1C`, the composite z-score was -0.673 in assay [1]; 0.929 in assay [2]; -0.122 in assay [3]; 0.227 in assay [4]; 0.0458 in assay [5]; -0.21 in assay [6]. The composite z-score in assay [7] is -0.179; in assay [9], -0.106; in assay [10] it was -0.0237; in assay [11], 0.411; in assay [15], -0.355; in assay [17], -0.0448. The composite z-score was 0.409 in assay [18], 0.0682 in assay [19] and -0.0405 in [20]. Also, the z-score in [8] was -0.0314 (inactive); in assay [12], 0.0303 (inactive); in assay [13], 0.197 (inactive); in [14] it was -1.08 (inactive); in assay [16], 0.556 (inactive).

In the case of `CCN1C(=O)[C@H]2[C@@H]3C(=CC[C@H]2C1=O)C(=O)[C@H]1O[C@H]1[C@H]3O`, the composite z-score in assay [1] is -0.538; in assay [2], -0.0147; in assay [3], -0.0996; in [4], 0.465; in assay [5], 0.613; in assay [6], 0.0141. Also, the composite z-score in assay [7] was 0.73; in assay [9], 0.167; in assay [10], -0.0346; in [11] it was 0.833; in [15], -0.176; in [17], -0.138. For the same molecule, the composite z-score in assay [18] was found to be 0.609; in assay [19], 0.732; in assay [20] it was 0.0107. Besides, the z-score in assay [8] is -2.63 (inactive); in [12], 0.367 (inactive); in assay [13] it was -0.3 (inactive); in assay [14] it was 0.247 (inactive); in assay [16] it was -0.763 (inactive).

For `COC(=O)[C@H](C)NC(=O)CCC1CC(OC(=O)NCc2cccc3ccccc23)CC2(CCCC(COC(=O)NCCOc3ccccc3)O2)O1` (stereo not given in full), the composite z-score was -0.359 in assay [1]; 0.222 in assay [2]; -0.0707 in assay [3]; 0.15 in assay [4]; 0.708 in assay [5]; 1.27 in [6]. The composite z-score in [7] was 1.01; in assay [9], 0.173; in assay [10] it was -0.169; in assay [11], 1.53; in assay [15], 2.21; in assay [17], -0.208. In addition, the figures for the composite z-score in [18], in [19] and in [20] were 0.11, 0.377 and -0.145, respectively. In addition, the z-score in [8] is 0.191 (inactive); in assay [12] it was -0.534 (inactive); in assay [13], -0.231 (inactive); in [14] it was -0.576 (inactive); in [16], 0.544 (inactive).

With `CC(CCC(=O)OC[C@H]1O[C@H](C#Cc2ccccc2)C=C[C@@H]1Oc1ccc(C)cc1)=NO[C@@H](C)c1cc(-c2c(C)cc(C)cc2C)no1`, the composite z-score was -0.0913 in [1]; -1.14 in assay [2]; -0.144 in assay [3]; -0.558 in [4]; -1.58 in assay [5]; 0.122 in assay [6]. Further, the composite z-score in assay [7] is -0.525; in [9], -0.213; in assay [10], 0.312; in assay [11], -0.187; in assay [15] it was 0.226; in assay [17] it was -0.328. Besides, the composite z-score in [18] is -0.199; in assay [19], -1.12; in assay [20] it was -0.296. Besides, the z-score in [8] is 0.87 (inactive); in assay [12], 0.914 (inactive); in assay [13], 0.811 (inactive); in assay [14], 0.361 (inactive); in assay [16], -0.318 (inactive).

With `CCOC(=O)[C@H](CC(C)C)NC(=O)CCC1CC(OC(=O)NCCc2ccc(F)cc2)CC2(CCCC(COC(=O)NCCCN3CCCC3=O)O2)O1` (stereo not given in full), the composite z-score in assay [1] is -0.547; in assay [2], -0.0261; in [3], -0.0922; in assay [4], 0.403; in assay [5], 0.951; in assay [6] it was -0.0939. Besides, the composite z-score in assay [7] was 0.763; in assay [9], -0.015; in assay [10], -0.0994; in assay [11] it was 0.838; in assay [15], 1.26; in assay [17], -0.132. Moreover, the composite z-score in assay [18] is 0.144; in [19], 0.965; in [20], -0.0208. In addition, the z-score in assay [8] was 0.404 (inactive); in assay [12], -0.388 (inactive); in assay [13] it was 0.531 (inactive); in assay [14], 0.0799 (inactive); in [16], 0.546 (inactive).
